# Experimental data taken from PubChem BioAssay (NCI).
# About 83,000 compounds went through this panel and 20% of them were active in at least one assay; those are over-represented in the sample as a whole.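 A percent growth of 40 corresponds to 60% growth inhibition; 0 means no net growth; -100 means all cells died. Active threshold: below 10.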 Values without a mark were called inactive. Calls of active or inactive are those of the source.
# Tests used:
# Test in all cases: NCI-60 one-dose screen, 48 h (100 = growth as untreated, 0 = no growth, -100 = all killed)
# Conditions in all cases: 10 µM unless noted
# SK-MEL-2 melanoma = tested on: SK-MEL-2 melanoma
# EKVX NSCLC = tested on: EKVX NSCLC
# SN12C renal = tested on: SN12C renal
# UO-31 renal = tested on: UO-31 renal
# TK-10 renal = tested on: TK-10 renal
# ACHN renal = tested on: ACHN renal
# CAKI-1 renal = tested on: CAKI-1 renal
# A498 renal = tested on: A498 renal
# CCRF-CEM leukemia = tested on: CCRF-CEM leukemia
# MOLT-4 leukemia = tested on: MOLT-4 leukemia
SMILES,growth (SK-MEL-2 melanoma),growth (EKVX NSCLC),growth (SN12C renal),growth (UO-31 renal),growth (TK-10 renal),growth (ACHN renal),growth (CAKI-1 renal),growth (A498 renal),growth (CCRF-CEM leukemia),growth (MOLT-4 leukemia)
COc1cc2c(cc1OC)C(C)N(S(N)(=O)=O)CC2 (stereo not given),106%,107%,88.7%,81.9%,103%,102%,101%,102%,80%,91.8%
Cc1cc(C(=O)O)c(C)n1-c1cccc(C(=O)O)c1,18.8%,98.5%,83.7%,85.5%,95.8%,-8.94% (active),13.8%,93%,108%,62.9%
COc1ccc(Nc2nnc(-c3ccc(OC)c(OC)c3)o2)cc1,90.5%,89.8%,97.8%,55.3%,114%,82.8%,89%,94.8%,86.8%,91.3%
CC(C)=CC(=O)OCC(=O)O[C@@H]1C[C@]2(C(C)C)O[C@@]1(C)[C@@H]1CC[C@@H](C)[C@H]1[C@@H]2OC(=O)/C=C/c1ccccc1,89%,84.1%,39.8%,-64.7% (active),95.5%,4.57% (active),12.8%,-79.2% (active),78.4%,79.1%
Cc1cccc(/C=C/c2c(C(=O)/C=C/c3ccccc3)c(C)nc3ccccc23)c1,-60.8% (active),0.995% (active),-44.3% (active),-94.2% (active),-6.55% (active),-23% (active),-36.2% (active),-38.2% (active),6.17% (active),5.83% (active)
CCc1ccccc1-n1c(-c2ccc(OC)cc2)cc(-c2ccc(OC)cc2)c(C#N)c1=O,90.2%,94.1%,89.8%,88.3%,97.2%,61.6%,77.9%,69.5%,127%,133%
O=S(=O)(NCCNc1nccc(-c2c(-c3ccc(F)c(O)c3)nc3sccn23)n1)c1ccc(O)cc1,19.8%,56.3%,38.2%,6.46% (active),46.3%,33.3%,27.2%,43.4%,22.2%,19.3%
Cc1cn(-c2cc(NC(=O)c3cncc(C#Cc4cnc(N)c5ncccc45)c3)cc(C(F)(F)F)c2)cn1,6.39% (active),85.1%,58.3%,25.4%,90.3%,73.4%,92%,60.7%,32.5%,34.7%
Nc1cnc(C(=O)NNc2nc3cc(F)ccc3n3cccc23)cn1,75%,26.2%,46.6%,8.25% (active),51.3%,12.9%,29.5%,44.7%,21.4%,19%
O=C(/C=C/c1cccc(Cl)c1)c1cccc(OCCCOc2cccc(C(=O)/C=C/c3cccc(Cl)c3)c2)c1,116%,99%,96.4%,66.8%,125%,97.3%,70.4%,102%,98.1%,96.9%
CC(=O)c1c(C)nc2ccccc2c1/C=C/c1ccc(F)cc1,93.3%,75.5%,93.3%,67.6%,91.8%,85.4%,75.7%,84.6%,82%,84.1%
CN(C)Cc1ccc(O)c(C(=O)O)c1,124%,101%,109%,96.4%,70.7%,101%,92.8%,104%,103%,101%
O=S(=O)(NCCNc1nccc(-c2c(-c3ccc(F)c(O)c3)nc3occn23)n1)c1ccc(Cl)cc1,42.2%,104%,80.7%,81.6%,122%,76.5%,92.7%,97.9%,70.7%,84.1%
CSc1nnc(-c2cc3c([nH]c4ccccc43)c(-c3cccc(O)c3)n2)n1-c1ccccc1,12.9%,45.8%,43.7%,39.7%,62.2%,36.3%,44.6%,25.5%,21.8%,26.6%
Nc1n[nH]c2ccc([C@H]3[C@@H]4C5CCC(C5)[C@@H]4c4c(ccc5[nH]ncc45)N3S(=O)(=O)C3CC3)cc12 (stereo not given in full),53.2%,29.8%,29.1%,43%,61.7%,18.5%,26.2%,-29.2% (active),16.2%,19%
CC(C)(Sc1cc(C(C)(C)C)c(O)c(C(C)(C)C)c1)Sc1cc(C(C)(C)C)c(OC(=O)CCCC(=O)O)c(C(C)(C)C)c1,76%,53.5%,41.4%,38%,74.2%,47%,59%,60.2%,43.5%,36.9%
CC(C)(Sc1cc(C(C)(C)C)c(OC(=O)CCCC(=O)O)c(C(C)(C)C)c1)Sc1cc(C(C)(C)C)c(OC(=O)CCCC(=O)O)c(C(C)(C)C)c1,55.2%,47.2%,19.6%,37.9%,58.6%,26.9%,52.8%,66.5%,37.8%,26.6%
O=C(CSc1oc(-c2ccccc2)nc1S(=O)(=O)c1ccccc1)Nc1ccc(F)cc1,87.6%,78.2%,89%,76.8%,91.8%,80.2%,73.1%,82.6%,84.7%,73.3%
Cc1ccc2c(n1)C(=O)C(Br)=C(C1CCCC1)C2=O,112%,98.9%,95.2%,78.3%,120%,77.9%,90.8%,108%,26.2%,34.6%
COc1cc(-c2csc(NC(=O)c3ccc(N4CCOCC4)c(C(F)(F)F)c3)n2)cc(OC)c1OC,23%,33.7%,48.9%,15.4%,64.5%,21.6%,36.4%,56.7%,14.2%,10.1%
CN(C)S(=O)(=O)c1cccc(C(=O)Nc2nc(-c3ccc(F)c(F)c3)cs2)c1,32.2%,48.7%,62.9%,38.7%,81.2%,63.4%,97.1%,46.3%,39.6%,28.2%
C=C(C)[C@@H]1CCC[C@]2(COS(=O)(=O)c3ccc(C)cc3)CC[C@]3(C)[C@@H](CC[C@@H]4[C@@]5(C)CCCNC(C)(C)[C@@H]5CC[C@]43C)[C@@H]12,83.1%,9.77% (active),-94.4% (active),61%,43.2%,44.6%,-68.3% (active),81.3%,1.15% (active),-11.1% (active)
Cc1ccc(C2=Nc3c(N)ncnc3NC(c3cccc(Nc4ccnc5cc(C(F)(F)F)ccc45)c3)C2)cc1 (stereo not given),-11.1% (active),25.2%,50%,26.4%,64.7%,58.1%,21%,47.8%,4.56% (active),-2.37% (active)
Cc1csc(Nc2nc(-c3ccccn3)nc(C(Cl)(Cl)Cl)n2)n1,95.8%,95.1%,97.9%,84.3%,94.8%,79.7%,82.2%,90.7%,59.2%,67.9%
O=C(N(c1ccccc1)c1ccccc1)n1cc(I)c2nc(Cl)nc(Cl)c21,70.5%,71.1%,34.8%,54.4%,86.8%,57.9%,39.6%,67.9%,4.32% (active),2.48% (active)
N#Cc1nc(-c2ccc(F)cc2)oc1S(=O)(=O)N1CCCCC1,81.1%,98.5%,80.2%,84.8%,-69.8% (active),3.58% (active),91%,112%,1.84% (active),-6.66% (active)
